Measurements from ChEMBL document CHEMBL3988442, “University of Dundee, Small-Polar-MMV Screening Library” (2021).
For some assays here: Measured potencies and affinities stand elsewhere.

How the values were obtained:
Parameters in all cases: scale not given: direction of the effect not stated beside the values
[1] = biological target: Protein translocase subunit SecA (Escherichia coli (strain K12)) (UniProt P10408); assay: Assay to Identify E. coli SecA ATPase Inhibitors; assay type: functional; settings: 30 µM
Sequence of Protein translocase subunit SecA (Escherichia coli (strain K12)) (P10408 whole entry): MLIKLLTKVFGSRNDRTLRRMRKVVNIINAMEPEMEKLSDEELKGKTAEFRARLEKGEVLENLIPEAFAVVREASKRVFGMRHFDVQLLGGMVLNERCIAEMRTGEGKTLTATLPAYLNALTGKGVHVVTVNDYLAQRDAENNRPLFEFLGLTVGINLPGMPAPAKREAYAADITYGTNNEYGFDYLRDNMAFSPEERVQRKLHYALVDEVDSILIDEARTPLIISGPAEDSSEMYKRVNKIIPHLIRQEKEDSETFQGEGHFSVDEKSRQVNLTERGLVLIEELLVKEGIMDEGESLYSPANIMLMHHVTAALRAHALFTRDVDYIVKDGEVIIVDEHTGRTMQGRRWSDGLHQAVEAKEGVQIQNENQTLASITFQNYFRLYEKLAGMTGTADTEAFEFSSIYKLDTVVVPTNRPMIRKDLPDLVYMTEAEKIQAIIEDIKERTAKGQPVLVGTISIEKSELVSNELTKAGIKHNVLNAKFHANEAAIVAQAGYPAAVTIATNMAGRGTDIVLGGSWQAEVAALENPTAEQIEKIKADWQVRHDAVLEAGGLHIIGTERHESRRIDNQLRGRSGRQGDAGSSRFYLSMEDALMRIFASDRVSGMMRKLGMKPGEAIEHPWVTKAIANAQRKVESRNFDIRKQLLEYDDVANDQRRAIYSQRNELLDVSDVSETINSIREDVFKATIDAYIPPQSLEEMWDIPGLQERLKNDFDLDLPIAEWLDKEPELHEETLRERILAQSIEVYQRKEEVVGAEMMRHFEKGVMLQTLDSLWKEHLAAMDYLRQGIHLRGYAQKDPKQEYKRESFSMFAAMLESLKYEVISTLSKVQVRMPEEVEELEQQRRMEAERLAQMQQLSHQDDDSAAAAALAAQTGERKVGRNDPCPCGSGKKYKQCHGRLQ

[2] = biological target: T1, Ubiquitin-activating enzyme e1, putative (Leishmania donovani (strain BPK282A1)) (UniProt E9BSI1); assay: Leishmania donovani Ubiquitin Activating Enzyme (LdE1); assay type: functional; settings: 30 µM
T1 sequence (whole entry): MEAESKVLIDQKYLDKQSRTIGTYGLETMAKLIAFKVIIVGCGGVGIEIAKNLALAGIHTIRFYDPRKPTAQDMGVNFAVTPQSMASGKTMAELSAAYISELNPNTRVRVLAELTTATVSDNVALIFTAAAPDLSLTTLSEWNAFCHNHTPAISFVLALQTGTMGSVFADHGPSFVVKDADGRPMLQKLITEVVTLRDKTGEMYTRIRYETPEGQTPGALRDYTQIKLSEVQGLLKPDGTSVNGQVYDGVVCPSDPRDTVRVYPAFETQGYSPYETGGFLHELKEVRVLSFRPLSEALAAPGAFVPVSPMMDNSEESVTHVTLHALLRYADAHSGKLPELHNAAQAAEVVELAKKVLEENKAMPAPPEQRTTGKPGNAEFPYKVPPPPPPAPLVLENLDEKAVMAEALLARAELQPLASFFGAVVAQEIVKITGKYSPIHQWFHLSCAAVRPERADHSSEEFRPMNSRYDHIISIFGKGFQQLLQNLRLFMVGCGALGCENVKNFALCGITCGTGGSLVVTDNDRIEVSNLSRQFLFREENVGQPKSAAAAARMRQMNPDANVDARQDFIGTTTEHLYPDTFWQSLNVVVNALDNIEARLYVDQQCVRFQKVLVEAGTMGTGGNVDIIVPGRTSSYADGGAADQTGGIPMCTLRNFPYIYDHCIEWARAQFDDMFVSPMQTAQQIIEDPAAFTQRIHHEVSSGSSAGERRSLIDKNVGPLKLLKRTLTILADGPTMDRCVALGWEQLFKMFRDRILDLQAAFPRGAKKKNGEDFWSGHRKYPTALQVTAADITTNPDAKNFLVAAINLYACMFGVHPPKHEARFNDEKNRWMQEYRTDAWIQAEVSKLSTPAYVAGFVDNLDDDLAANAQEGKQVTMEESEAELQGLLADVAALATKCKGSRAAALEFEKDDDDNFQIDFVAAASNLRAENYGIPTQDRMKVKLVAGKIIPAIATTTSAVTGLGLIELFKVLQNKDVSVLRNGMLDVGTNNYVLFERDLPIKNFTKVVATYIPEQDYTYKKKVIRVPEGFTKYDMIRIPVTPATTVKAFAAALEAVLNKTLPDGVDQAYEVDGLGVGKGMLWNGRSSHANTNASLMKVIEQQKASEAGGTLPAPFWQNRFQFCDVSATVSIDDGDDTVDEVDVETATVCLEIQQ

[3] = biological target: Sialic acid-binding Ig-like lectin 9 (Homo sapiens) (UniProt Q9Y336); assay: Hs-Siglec9 ALPHAscreen SOP 20170721; settings: 10 µM
Sequence of Sialic acid-binding Ig-like lectin 9 (Homo sapiens) (Q9Y336 whole entry): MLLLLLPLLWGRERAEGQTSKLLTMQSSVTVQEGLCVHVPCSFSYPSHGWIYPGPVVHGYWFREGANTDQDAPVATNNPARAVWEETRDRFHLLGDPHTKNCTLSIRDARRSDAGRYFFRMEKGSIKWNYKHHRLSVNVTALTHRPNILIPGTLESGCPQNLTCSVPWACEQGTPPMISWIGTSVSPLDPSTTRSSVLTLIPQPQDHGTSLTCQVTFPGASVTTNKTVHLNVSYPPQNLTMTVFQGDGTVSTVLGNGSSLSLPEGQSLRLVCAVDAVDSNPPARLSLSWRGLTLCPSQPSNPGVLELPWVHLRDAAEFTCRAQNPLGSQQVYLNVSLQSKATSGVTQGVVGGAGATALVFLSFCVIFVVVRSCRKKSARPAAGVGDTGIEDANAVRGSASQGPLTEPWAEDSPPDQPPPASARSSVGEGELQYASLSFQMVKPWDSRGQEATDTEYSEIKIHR

Trypanosoma cruzi = assay: Trypanosoma cruzi phosphomannomutase and mannose-1-phosphate guanylyltransferase assay; assay type: functional; settings: 10 µM
[4] = biological target: T2, Arginase-2, mitochondrial (Homo sapiens) (UniProt P78540); assay: in vitro enzyme assay to detect the production of urea directly proportional to the activity of Arginase II; assay type: functional; settings: 33.3 µM; further: in the data most compounds retested in dose-response had high values
T2 sequence (whole entry): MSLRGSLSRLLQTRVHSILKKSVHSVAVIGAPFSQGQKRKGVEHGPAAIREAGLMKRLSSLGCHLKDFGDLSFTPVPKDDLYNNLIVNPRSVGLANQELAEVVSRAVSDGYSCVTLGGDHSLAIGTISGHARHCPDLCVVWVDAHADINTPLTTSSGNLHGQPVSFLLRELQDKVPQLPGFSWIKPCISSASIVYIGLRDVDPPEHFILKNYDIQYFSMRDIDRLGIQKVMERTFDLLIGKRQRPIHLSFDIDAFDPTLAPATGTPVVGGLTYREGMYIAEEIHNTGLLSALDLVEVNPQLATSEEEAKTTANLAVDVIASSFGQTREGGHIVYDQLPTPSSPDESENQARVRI

[5] = biological target: T3, Proteasome subunit beta (Trypanosoma cruzi) (UniProt O96673); assay: Trypanosoma cruzi proteasome chymotrypsin-like activity (TcProtChymo) assay.; further: in the data most compounds retested in dose-response had high values; assay type: functional; settings: 9.37 µM
T3 sequence (whole entry): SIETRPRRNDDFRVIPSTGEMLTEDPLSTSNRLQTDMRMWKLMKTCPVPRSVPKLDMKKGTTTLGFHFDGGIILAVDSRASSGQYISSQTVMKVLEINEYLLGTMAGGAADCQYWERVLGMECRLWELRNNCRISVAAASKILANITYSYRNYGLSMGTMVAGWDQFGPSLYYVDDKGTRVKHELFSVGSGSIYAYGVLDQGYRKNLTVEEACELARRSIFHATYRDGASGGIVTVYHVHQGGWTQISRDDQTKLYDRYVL

Homo sapiens = species: Homo sapiens; assay: To identify inhibition of the IFN signalling (Jak-Stat) pathway via expression of an eGFP reporter gene under the control of an IFN-stimulated response element (ISRE) containing MxA promoter.; assay type: functional; settings: 30 µM
[6] = biological target: T4, Tyrosyl-tRNA synthetase, putative (Trypanosoma cruzi (strain CL Brener)) (UniProt Q4DSP6); assay: Trypanosoma cruzi tyrosyl tRNA synthetase (TcYRS) _High Tyrosine SOP; assay type: functional; settings: 30 µM; further: in the data most compounds retested in dose-response had high values
T4 sequence (whole entry): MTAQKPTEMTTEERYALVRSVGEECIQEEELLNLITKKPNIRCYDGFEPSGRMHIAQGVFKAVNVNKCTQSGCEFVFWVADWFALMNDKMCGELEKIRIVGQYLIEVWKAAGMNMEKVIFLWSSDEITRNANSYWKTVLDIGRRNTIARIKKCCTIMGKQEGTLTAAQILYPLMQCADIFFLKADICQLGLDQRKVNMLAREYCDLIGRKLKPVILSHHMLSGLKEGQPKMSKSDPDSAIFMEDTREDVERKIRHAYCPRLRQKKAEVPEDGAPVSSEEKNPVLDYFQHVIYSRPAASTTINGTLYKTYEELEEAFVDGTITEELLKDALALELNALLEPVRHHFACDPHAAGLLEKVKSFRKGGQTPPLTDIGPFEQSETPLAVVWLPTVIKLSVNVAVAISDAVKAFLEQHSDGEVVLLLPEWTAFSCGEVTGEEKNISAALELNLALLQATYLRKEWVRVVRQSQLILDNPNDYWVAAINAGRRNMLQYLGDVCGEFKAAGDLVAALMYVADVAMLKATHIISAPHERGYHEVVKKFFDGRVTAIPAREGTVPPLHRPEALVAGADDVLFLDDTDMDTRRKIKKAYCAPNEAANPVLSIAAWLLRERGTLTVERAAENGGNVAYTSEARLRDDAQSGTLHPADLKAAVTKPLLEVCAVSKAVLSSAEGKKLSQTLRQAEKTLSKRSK

[7] = biological target: T4, Tyrosyl-tRNA synthetase, putative (Trypanosoma cruzi (strain CL Brener)); assay: Trypanosoma cruzi tyrosyl tRNA synthetase (TcYRS) SOP; assay type: functional; settings: 30 µM
[8] = biological target: Chromo domain-containing protein 1 (Saccharomyces cerevisiae (strain ATCC 204508 / S288c) (Baker's yeast)) (UniProt P32657); assay: ScCHD-1 Enzyme Inhibition Assay; assay type: functional; settings: 30 µM; further: in the data most compounds retested in dose-response had high values
Sequence of Chromo domain-containing protein 1 (Saccharomyces cerevisiae (strain ATCC 204508 / S288c) (Baker's yeast)) (P32657 whole entry, the tested form may be a part): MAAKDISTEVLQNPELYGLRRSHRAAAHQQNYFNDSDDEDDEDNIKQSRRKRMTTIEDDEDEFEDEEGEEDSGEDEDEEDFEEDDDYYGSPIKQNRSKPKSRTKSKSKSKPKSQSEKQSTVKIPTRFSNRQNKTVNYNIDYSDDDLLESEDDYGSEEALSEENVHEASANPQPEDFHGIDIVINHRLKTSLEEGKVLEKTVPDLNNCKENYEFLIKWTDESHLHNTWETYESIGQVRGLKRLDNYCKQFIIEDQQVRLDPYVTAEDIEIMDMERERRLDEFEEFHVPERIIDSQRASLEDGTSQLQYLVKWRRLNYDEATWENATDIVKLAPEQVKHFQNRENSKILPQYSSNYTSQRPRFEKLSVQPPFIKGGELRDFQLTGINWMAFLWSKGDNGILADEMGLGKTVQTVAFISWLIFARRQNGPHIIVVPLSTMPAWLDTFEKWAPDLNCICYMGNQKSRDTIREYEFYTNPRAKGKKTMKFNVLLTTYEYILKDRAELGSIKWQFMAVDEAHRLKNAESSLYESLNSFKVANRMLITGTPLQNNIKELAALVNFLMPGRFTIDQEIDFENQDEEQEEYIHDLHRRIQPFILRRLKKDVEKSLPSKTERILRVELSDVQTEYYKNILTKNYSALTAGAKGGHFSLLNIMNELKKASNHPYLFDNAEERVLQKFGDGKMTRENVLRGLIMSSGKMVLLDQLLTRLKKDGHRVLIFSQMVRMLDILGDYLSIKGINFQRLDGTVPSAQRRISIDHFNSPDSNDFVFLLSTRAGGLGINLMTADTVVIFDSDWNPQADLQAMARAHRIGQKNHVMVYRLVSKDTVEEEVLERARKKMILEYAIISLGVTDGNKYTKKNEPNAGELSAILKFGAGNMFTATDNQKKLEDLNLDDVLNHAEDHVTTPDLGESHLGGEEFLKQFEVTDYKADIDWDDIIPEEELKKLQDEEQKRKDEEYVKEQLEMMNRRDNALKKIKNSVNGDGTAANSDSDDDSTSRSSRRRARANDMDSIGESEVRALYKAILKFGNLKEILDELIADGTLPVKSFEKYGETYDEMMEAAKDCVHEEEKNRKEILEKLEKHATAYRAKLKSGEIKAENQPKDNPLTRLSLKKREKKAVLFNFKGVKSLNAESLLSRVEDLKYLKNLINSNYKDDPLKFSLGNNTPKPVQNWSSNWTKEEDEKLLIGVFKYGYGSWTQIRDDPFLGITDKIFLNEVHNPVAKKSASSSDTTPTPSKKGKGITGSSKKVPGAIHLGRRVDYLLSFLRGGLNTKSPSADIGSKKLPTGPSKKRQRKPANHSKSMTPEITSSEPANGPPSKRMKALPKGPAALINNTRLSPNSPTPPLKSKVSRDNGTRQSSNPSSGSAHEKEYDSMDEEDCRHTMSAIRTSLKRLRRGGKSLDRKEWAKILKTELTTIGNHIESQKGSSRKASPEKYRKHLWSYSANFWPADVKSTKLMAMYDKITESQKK

Compound | Percent Effect [1] [%] | Percent Effect [2] [%] | Percent Effect [3] [%] | Percent Effect (Trypanosoma cruzi) [%] | Percent Effect [4] [%] | Percent Effect [5] [%] | Percent Effect (Homo sapiens) [%] | Percent Effect [6] [%] | Percent Effect [7] [%] | Percent Effect [8] [%]
CC(NC(=O)N(C)CCCOc1ccc(F)cc1)c1nncn1C (stereo not given) | -2.67 | 8 | -3.38 | 0.803 | 5.76 | 17.4 | 8.6 | 4.74 | 10.3 | -10.2
CC(C)CCN(C)C(=O)c1nc(S(C)(=O)=O)n2ccccc12 | -4.72 | 12.8 | -6.5 | 5.16 | 1.23 | 2.13 | 0.306 | 6.22 | 10.8 | -1.74
CS(=O)(=O)c1ccccc1C(=O)NCCCN1CCc2ccccc2C1 | -5.27 | 18.7 | 2.07 | 7.03 | -0.887 | 17.1 | -1.14 | 3.68 | 15.4 | -11.6
CCc1cnc(CN2CCC(N(C)Cc3noc(C4CC4)n3)C2)o1 (stereo not given) | -3.48 | 0 | -1.21 | -2.24 | 4.3 | 0.175 | 5.76 | 0.98 | -2.35 | 0.446
COCCN1CCN(Cc2cccc(C(N)=O)c2)CC1C (stereo not given) | -2.01 | 29.3 | -8.56 | 2.81 | -2.66 | 17.6 | 16.2 | 2.63 | 12.8 | -19.1
Cc1ccc(Cl)cc1N1CCC(CNC(=O)CCn2ccnn2)C1 (stereo not given) | -2.11 | 12.8 | -5.81 | -2.35 | 8.61 | 15.8 | 24.6 | 5.26 | 18.1 | 0.402
CCn1ccnc1CNCC1CCCN1c1cccnn1 (stereo not given) | -4.44 | 2.67 | 5.47 | 0.803 | 0.444 | 1.78 | 9.51 | 6.84 | 12.8 | -8.32
COCc1nc(CNC2CCSCC2)no1 | -6.18 | 2.7 | 1.55 | 3.98 | 1.75 | 7.36 | -12.7 | 3.72 | 9.76 | -0.943
CNC(=O)CN(C)c1nc(-c2ccncc2)nc2c1CCN(C(C)=O)C2 | -7.13 | 0 | 0.927 | -1.07 | 2.45 | 9.59 | -4.34 | 1.6 | 7.32 | -3.67
Cc1nc[nH]c1CN1CCN(C(=O)CCC(F)(F)F)[C@H]2CS(=O)(=O)C[C@H]21 | -7.21 | 2.7 | 12 | 7.66 | 14.3 | 15.1 | 11.2 | 7.98 | 12.2 | -1.8
COc1ccc(C)cc1C(C)NC(=O)NCCCn1cncn1 (stereo not given) | -2.2 | 18.7 | 1.49 | 1.81 | 1.33 | 13.5 | 4.64 | 6.84 | 20.5 | -10.3
